Screening results (PubChem)
TEAD-YAP block – TEAD-YAP interaction inhibition, primary screen, TEAD-YAP interaction inhibitor project, luminescence, HEK-TIYL cells; TEAD-Gal4/YAP UAS-luciferase luminescence; inhibition, % at 9.12 µM; 1.4% of 640,000 active; in the data active = inhibition above about 32%;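 also: 0% = median of test compound wells and 100% = reference inhibitor wells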
MITF inh – MITF inhibitors, primary screen, biochemical, AlphaScreen, human; Microphthalmia-associated transcription factor (Homo sapiens), O75030; AlphaScreen MITF homodimerization, bead proximity signal; inhibition, % at 2.6 µM; 0.91% of 650,000 active; AID 1259374, 2018; in the data active = inhibition above about 50%;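 also: 0% = vehicle wells with protein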
GPR151 activ – activators of human GPR151, primary screen, cell-based, PathHunter beta-arrestin, luminescence. G-protein coupled receptor 151 (Homo sapiens), Q8TDV0. PathHunter beta-arrestin GPR151 cells. activation, % at 11.2 µM. 1% of 650,000 active. AID 1508602, 2020; in the data active = activation above about 4.9%;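 also: 0% = median of compound wells and 100% = cells with positive control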
Target sequence (Q8TDV0 whole entry, looked up): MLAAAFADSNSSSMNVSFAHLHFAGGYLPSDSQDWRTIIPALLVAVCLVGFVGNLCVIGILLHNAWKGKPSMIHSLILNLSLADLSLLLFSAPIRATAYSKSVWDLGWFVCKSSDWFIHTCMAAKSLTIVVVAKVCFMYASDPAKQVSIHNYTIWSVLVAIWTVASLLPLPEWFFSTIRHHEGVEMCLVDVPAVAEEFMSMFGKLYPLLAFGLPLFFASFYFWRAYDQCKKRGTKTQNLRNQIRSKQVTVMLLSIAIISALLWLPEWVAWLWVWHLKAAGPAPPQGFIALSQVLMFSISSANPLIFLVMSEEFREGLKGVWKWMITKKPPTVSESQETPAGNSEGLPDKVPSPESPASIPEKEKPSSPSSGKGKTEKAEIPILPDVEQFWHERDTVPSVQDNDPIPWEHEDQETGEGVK
FBW7 act – FBW7 E3 ligase activators, primary screen, biochemical, AlphaScreen, human; F-box/WD repeat-containing protein 7 (Homo sapiens), Q969H0; AlphaScreen FBW7–phospho-cyclin E peptide binding, activator screen; normalized activity (activation), % at 26.1 µM; 0.13% of 650,000 active; in the data active = normalized activity above about 1.9%;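 also: purified mutant Fbw7 with reduced substrate affinity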
GPR151 confirm – GPR151 activators, triplicate retest, confirmation, cell-based, PathHunter beta-arrestin, luminescence. shares compounds with GPR151 activ. GPR151 PathHunter beta-arrestin cells, 90 min; % of EA-reagent control over plate median. activation, % at 11.2 µM. 6,700 tested, under 10 active. AID 1508609, 2020;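 active = mean percent activation across replicates above the confirmation screen cutoff of 4.91%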
GPR119 counter – GPR119 activators in beta-arrestin cells, counter-screen for GPR151 activator project, cell-based, PathHunter beta-arrestin, luminescence, triplicate | shares compounds with GPR151 activ | 90 min; 0 = compound-well median, 100 = enzyme-acceptor control | activation, % at 11.2 µM | 0.3% of 6,700 active | AID 1508611, 2020;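 active = mean percent activation in the counterscreen above 29.09%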;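 also: counterscreen on off-target GPR119 to flag nonselective hits from the GPR151 activator screen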
Numbers without * were called inactive; . = no result given; ! = a repeat was not active. In the library only some 3.5% were active in any assay of this set; here they are far more common.

SMILES | TEAD-YAP block | MITF inh | GPR151 activ | FBW7 act | GPR151 confirm | GPR119 counter
Cc1cc2c(cc1S(=O)(=O)Nc1ccccc1Br)OCCN2C | 3.1 | 8.5 | 9.7* | 0.1 | 0.1 | 1.9
COc1ccc2c(c1)O[C@H](c1ccc3c(c1)OCO3)C(OC(=O)NCc1ccc3c(c1)OCO3)C2=O (stereo partly drawn) | . | 3.2 | 10.1* | 0.2 | 0.6 | 1.0
COc1ccccc1C(=O)Oc1coc(CSc2nc(C)cs2)cc1=O | 10.0 | -12.5 | 7.5* | -0.1 | -1.2 | -5.1
CN1NC2(CCCC2)NC1=S | -4.7 | -6.8 | 0.6 | 0.0 | . | .
N#CC1=C(N)Oc2n[nH]c(-c3ccccn3)c2C1c1ccc(O)cc1 (stereo not drawn) | -8.3 | 24.0 | -0.8 | -0.9 | . | .
CCn1c(SCC(=O)c2cccs2)nc2c1c(=O)n(C)c(=O)n2C | -3.0 | -3.4 | 5.3* | -0.1 | 0.3 | -0.8
CC(Cc1nnc(-c2ccccc2)n1N)C(=O)O (stereo not drawn) | 5.8 | 5.8 | 9.8* | 0.0 | 0.2 | 3.7
O=C(Nc1ccccc1C(=O)N1CCCCC1)c1cccc(S(=O)(=O)Nc2ccccc2)c1 | -3.4 | 18.3 | -0.1 | -0.1 | . | .
COc1ccc(/C=N/NC(=O)CNc2ccc(Br)cc2)c(C(=O)O)c1OC | 1.0 | 22.7 | -0.9 | 0.6 | . | .
COc1ccc(OC)c(-n2c(CN3CCC(C(N)=O)CC3)nc3ccccc3c2=O)c1 | 15.1 | 4.9 | 5.6* | -0.1 | -0.2 | -11.0
O=C(CCc1ccccc1)Nc1nnc(-c2ccc(F)cc2)o1 | -5.6 | -5.6 | 5.7* | -0.1 | 0.6 | 7.1
CC(C)[C@H](NC(=O)c1ccc(F)cc1)C(=O)OCC(=O)Nc1ccc(C#N)cc1 | -6.5 | 2.1 | 7.4* | -0.1 | -0.5 | -11.7
CCc1ccc(CNCc2cc(NC(=O)c3ccccn3)cc(C(=O)N(C)C)c2)cc1 | 1.6 | -4.7 | 10.1* | 0.0 | 0.9 | 9.7
CCC(C(=O)O)N1C(=O)/C(=C/c2cccs2)SC1=S (stereo not drawn) | 4.4 | 1.0 | -1.2 | -0.2 | . | .
O=C(OCc1nc2ccccc2s1)C1CCN(C2=NS(=O)(=O)c3ccccc32)CC1 | -6.1 | 7.0 | 5.6* | -0.1 | 0.5 | 12.4
Cc1ccc(NC(=O)C2CCCN2c2nn3c(=O)cc(C)nc3s2)c(Cl)c1 (stereo not drawn) | 2.9 | 5.5 | 5.0* | 0.0 | -0.1 | -4.6
COc1ccc([N+](=O)[O-])cc1NC(=O)c1sc2ncnc(N3CCC(C)CC3)c2c1C | -1.2 | -2.4 | 12.5* | 0.1 | 0.1 | 5.8
COc1cc(/C=N/O)cc(OC)c1OC | 4.1 | 14.5 | 0.2 | 0.0 | . | .
Nc1c(C(=O)NC2CCCCC2)sc(=S)n1-c1cccc(C(F)(F)F)c1 | 2.2 | 13.3 | 1.5 | 0.0 | . | .
FC(F)(F)c1ccc(Cn2cnc3c(NCc4cccc(C(F)(F)F)c4)nc(Nc4nccc5ccccc45)nc32)cc1 | 14.0 | 0.4 | 5.6* | 0.0 | 0.5 | 2.6
O=C(NCc1cccc(Cl)c1)C1CCN(Cc2cccnc2)CC1 | 5.2 | 5.2 | 0.4 | -0.1 | . | .
CCN(c1ccccc1)S(=O)(=O)c1ccc(=O)[nH]c1 | 10.3 | 13.0 | 6.3* | 1.0 | -1.2 | -3.1
O=[N+]([O-])/C=C/N1CCOCC1 | 0.2 | 9.9 | 5.5* | -0.1 | -0.2 | -1.4
O=C(Nc1c(F)cccc1F)c1ccc(Cl)cc1 | -0.9 | 3.0 | 7.7* | -0.2 | -0.6 | -0.5
CCN(CC)S(=O)(=O)c1cc(-c2nnc(Nc3ccc(OCC(=O)NC)cc3)c3ccccc23)ccc1C | 5.5 | 4.4 | 1.1 | 0.1 | . | .
SMILES | TEAD-YAP block | MITF inh | GPR151 activ | FBW7 act | GPR151 confirm | GPR119 counter
COc1ccc(C(=O)NCC(=O)OCc2ccc([N+](=O)[O-])cc2)cc1 | -3.4 | 3.5 | 8.1* | -0.4 | 0.1 | -1.4
O=C(CCC1(Cc2ccco2)CCC(=O)N1)NCc1cnn(-c2ccccc2)n1 (stereo not drawn) | 0.5 | -2.0 | 0.3 | -0.1 | . | .
COC(=O)CN1C(=O)COc2cc(S(=O)(=O)N3CCCCCC3)ccc21 | 1.6 | 6.9 | 5.8* | 0.0 | -0.7 | -14.8
Cc1cccc(-c2cc(C(=O)N3CCN(C)CC3)c3ccccc3n2)c1 | 8.5 | 11.7 | 5.7* | 0.2 | 0.4 | 8.0
O=C(N/N=C/C=C\c1ccco1)c1ccncc1 | 3.0 | 18.0 | 0.8 | 0.0 | . | .
CCCNS(=O)(=O)c1ccc(F)c(C(=O)Nc2cc(Cl)ccc2OC)c1 | -10.3 | 8.0 | 5.8* | 0.7 | -1.0 | -2.0
CC1CN(CC(O)COc2ccc(S(=O)(=O)N3CCCC3)cc2[N+](=O)[O-])CC(C)O1 (stereo not drawn) | 15.2 | 28.5 | 5.7* | 0.1 | 0.8 | -3.5
COc1ccc2c(C)nc(N3CCC(NCCCOC(C)C)CC3)nc2c1 | -2.4 | 14.9 | -1.3 | 0.2 | . | .
CC(=N)c1c(O)c2cc([N+](=O)[O-])ccc2oc1=O | 9.0 | 0.2 | 5.7* | -0.2 | 0.1 | 1.3
CCC(C)C(=O)Nc1cc(OC)c(OC)cc1C(=O)O (stereo not drawn) | -2.6 | -0.1 | 7.1* | 0.1 | -0.6 | 0.7
C(=N\Nc1ccccc1)/c1ccc2c(c1)OCCO2 | -10.6 | 5.9 | 5.3* | 0.0 | -0.7 | -2.9
CCC1(CCC(=O)N2CCC(C(O)Cc3ccccc3)CC2)CCC(=O)N1 (stereo not drawn) | -8.9 | 1.3 | 2.9 | 0.1 | . | .
CC(=O)N(C)c1nnc(-c2ccccn2)s1 | 2.7 | 8.2 | 7.8* | -0.1 | -0.5 | 6.8
O=C(CSCc1cccc(Br)c1)N1CCCCC1 | -43.5 | 4.2 | 1.1 | -0.2 | . | .
O=[N+]([O-])c1ccc(N2CCN(Cc3ccsc3)CC2)cc1 | 2.6 | 24.9 | 0.5 | -0.3 | . | .
CS(=O)(=O)N(CC(N)=O)c1cccc([N+](=O)[O-])c1 | -0.6 | -9.2 | -0.5 | -0.1 | . | .
CCCOC(=O)C1=C(C)NC2=C(C(=O)CCC2)C1c1cccnc1 (stereo not drawn) | 2.0 | 1.5 | 6.1*! | -0.1 | 1.0 | 2.6
O=C(CC(NCc1cccnc1)C(=O)O)Nc1cccc2ccccc12 (stereo not drawn) | 11.2 | 0.0 | 4.5 | -0.3 | . | .
COc1cc(/C=c2\sc3nc(-c4ccncc4)nn3c2=O)ccc1OC(C)=O | -2.8 | 7.2 | 4.9* | -0.1 | 1.5 | -1.1
CC(=O)Nc1ccc(S(=O)(=O)Nc2nnc(-c3ccc(F)cc3)s2)cc1 | -6.8 | 0.0 | 6.7* | -0.1 | 1.6 | 7.1
COCCNC(=O)c1cccc(OC2CCN(C3Cc4ccccc4C3)CC2)c1 | 3.9 | 7.6 | -0.1 | 0.3 | . | .
COc1ccc(CCNC(=O)N2c3ccccc3Sc3ccccc32)cc1 | 10.7 | 11.1 | 0.1 | 0.3 | . | .
CCc1ccc(NC(=O)c2cc3c(CO)cnc(C)c3oc2=N)cc1 | -8.4 | -4.7 | -0.6 | -0.2 | . | .
COc1ccc(C(=O)OCC(=O)Nc2sc3c(c2C(N)=O)CCCC3)c(O)c1 | -4.2 | 8.8 | 0.0 | 0.2 | . | .
